{"source": "the supplement of paper PMC11006884", "note": "Targets with a hit are over-represented here; the source holds about 6,500 in all. About 2% of all pairs of compound and target were hits.", "data": [{"compound": "COC(=O)C#Cc1ccccc1 [methyl 3-phenylpropiolate]", "assay": "log2 ratio of iodoacetamide-alkyne labeling of the cysteine site, DMSO over compound (competition); higher = stronger covalent engagement of the cysteine by the compound, active = 1 or more", "settings": "500 µM; treatment time 1 h; system: HEK293T cell lysate", "how_it_was_run": "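The log2 competition ratio per cysteine is defined as mean reporter intensity in control channels over mean reporter intensity in compound channels. Lysate from HEK293T cells (2 mg/mL) received electrophile (500 µM) or vehicle for 1 h at ambient temperature, followed by iodoacetamide alkyne for 1 h. Samples were clicked to sCIP-TMT reagents, pooled, trypsin-digested overnight at 37 °C, streptavidin-enriched, acid-eluted and run on Orbitrap Eclipse LC-MS/MS with FAIMS, with quantification in FragPipe. Three replicates with duplicate channels were used, and any cysteine quantified in only one replicate was excluded.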", "values": [{"target": "UniProt Q7Z2T5_C265", "log2 ratio of iodoacetamide-alkyne labeling": "0.161 (inactive)"}, {"target": "ZGPAT C377 (UniProt Q8N5A5)", "sequence (Q8N5A5 whole entry)": "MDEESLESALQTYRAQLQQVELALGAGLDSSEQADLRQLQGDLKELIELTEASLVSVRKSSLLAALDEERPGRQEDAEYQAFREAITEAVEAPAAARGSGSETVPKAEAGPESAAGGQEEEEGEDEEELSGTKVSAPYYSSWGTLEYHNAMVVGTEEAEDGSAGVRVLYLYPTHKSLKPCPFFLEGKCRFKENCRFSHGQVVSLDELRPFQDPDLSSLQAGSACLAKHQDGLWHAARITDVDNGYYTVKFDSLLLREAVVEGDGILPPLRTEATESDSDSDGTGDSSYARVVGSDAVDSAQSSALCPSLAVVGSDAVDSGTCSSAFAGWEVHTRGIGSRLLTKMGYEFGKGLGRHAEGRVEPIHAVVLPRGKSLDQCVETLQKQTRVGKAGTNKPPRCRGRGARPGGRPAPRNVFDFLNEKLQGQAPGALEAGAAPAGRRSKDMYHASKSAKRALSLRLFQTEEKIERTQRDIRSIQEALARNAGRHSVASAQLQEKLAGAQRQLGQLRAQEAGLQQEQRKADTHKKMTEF", "log2 ratio of iodoacetamide-alkyne labeling": "0.342 (inactive)"}, {"target": "AHCYL2 C353 (UniProt Q96HN2)", "sequence (Q96HN2 whole entry)": "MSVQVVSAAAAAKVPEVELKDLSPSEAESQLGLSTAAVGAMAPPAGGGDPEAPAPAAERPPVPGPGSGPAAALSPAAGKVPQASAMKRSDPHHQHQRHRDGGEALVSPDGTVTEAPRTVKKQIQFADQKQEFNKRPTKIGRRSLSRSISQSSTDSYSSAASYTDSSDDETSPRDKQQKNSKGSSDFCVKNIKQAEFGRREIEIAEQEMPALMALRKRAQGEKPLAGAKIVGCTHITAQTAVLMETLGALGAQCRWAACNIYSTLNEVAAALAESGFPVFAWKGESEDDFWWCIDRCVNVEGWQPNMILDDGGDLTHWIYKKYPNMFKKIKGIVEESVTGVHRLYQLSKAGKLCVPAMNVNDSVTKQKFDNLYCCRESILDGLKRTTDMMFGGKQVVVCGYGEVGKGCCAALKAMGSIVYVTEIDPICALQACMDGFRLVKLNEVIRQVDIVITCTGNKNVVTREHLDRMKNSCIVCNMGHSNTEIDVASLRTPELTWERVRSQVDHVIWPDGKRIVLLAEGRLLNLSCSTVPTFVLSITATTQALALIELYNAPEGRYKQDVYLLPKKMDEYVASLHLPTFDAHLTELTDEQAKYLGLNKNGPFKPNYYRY", "log2 ratio of iodoacetamide-alkyne labeling": "1.13 (active)"}, {"target": "UniProt Q6PJG6_C228", "log2 ratio of iodoacetamide-alkyne labeling": "1.06 (active)"}, {"target": "UniProt Q86YR5_C515", "log2 ratio of iodoacetamide-alkyne labeling": "1.7 (active)"}, {"target": "CCT7 C310 (UniProt Q99832)", "sequence (Q99832 whole entry, looked up)": "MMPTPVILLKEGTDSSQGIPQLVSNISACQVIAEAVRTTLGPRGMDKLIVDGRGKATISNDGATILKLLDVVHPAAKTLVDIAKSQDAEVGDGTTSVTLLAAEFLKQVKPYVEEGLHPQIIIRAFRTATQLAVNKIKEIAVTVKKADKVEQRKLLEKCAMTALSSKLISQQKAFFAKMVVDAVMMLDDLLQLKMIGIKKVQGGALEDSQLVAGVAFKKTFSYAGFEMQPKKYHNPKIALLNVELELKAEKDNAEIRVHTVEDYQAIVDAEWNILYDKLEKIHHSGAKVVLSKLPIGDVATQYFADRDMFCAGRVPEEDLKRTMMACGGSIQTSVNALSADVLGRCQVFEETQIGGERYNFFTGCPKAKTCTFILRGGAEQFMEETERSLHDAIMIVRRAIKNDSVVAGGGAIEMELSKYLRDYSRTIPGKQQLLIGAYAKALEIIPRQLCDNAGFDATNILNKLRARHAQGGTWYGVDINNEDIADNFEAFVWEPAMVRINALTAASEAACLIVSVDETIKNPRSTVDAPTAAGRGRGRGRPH", "log2 ratio of iodoacetamide-alkyne labeling": "0.193 (inactive)"}, {"target": "PYCR2 C262 (UniProt Q96C36)", "sequence (Q96C36 whole entry, looked up)": "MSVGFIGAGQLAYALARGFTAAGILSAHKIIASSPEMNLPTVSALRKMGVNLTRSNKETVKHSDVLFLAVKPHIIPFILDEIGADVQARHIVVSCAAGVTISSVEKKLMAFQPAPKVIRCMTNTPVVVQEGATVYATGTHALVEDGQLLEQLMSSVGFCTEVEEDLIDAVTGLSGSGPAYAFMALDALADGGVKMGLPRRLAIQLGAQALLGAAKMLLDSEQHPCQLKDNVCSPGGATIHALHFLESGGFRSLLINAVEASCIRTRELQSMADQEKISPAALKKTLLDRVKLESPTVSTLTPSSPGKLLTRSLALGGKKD", "log2 ratio of iodoacetamide-alkyne labeling": "0.538 (inactive)"}, {"target": "LGMN C219 (UniProt Q99538)", "sequence (Q99538 whole entry)": "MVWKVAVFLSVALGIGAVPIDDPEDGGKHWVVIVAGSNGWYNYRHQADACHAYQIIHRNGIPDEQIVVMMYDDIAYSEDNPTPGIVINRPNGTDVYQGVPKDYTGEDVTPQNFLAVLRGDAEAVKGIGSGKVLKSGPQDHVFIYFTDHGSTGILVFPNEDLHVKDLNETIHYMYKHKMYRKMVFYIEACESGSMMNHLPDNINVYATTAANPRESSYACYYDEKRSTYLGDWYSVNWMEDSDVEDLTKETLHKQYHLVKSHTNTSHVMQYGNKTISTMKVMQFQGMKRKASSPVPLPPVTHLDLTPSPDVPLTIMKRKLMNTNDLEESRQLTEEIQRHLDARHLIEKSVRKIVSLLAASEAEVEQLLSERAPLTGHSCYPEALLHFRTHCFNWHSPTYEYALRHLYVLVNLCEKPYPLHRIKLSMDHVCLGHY", "log2 ratio of iodoacetamide-alkyne labeling": "0.865 (inactive)"}, {"target": "DHX29 C1025 (UniProt Q7Z478)", "sequence (Q7Z478 whole entry)": "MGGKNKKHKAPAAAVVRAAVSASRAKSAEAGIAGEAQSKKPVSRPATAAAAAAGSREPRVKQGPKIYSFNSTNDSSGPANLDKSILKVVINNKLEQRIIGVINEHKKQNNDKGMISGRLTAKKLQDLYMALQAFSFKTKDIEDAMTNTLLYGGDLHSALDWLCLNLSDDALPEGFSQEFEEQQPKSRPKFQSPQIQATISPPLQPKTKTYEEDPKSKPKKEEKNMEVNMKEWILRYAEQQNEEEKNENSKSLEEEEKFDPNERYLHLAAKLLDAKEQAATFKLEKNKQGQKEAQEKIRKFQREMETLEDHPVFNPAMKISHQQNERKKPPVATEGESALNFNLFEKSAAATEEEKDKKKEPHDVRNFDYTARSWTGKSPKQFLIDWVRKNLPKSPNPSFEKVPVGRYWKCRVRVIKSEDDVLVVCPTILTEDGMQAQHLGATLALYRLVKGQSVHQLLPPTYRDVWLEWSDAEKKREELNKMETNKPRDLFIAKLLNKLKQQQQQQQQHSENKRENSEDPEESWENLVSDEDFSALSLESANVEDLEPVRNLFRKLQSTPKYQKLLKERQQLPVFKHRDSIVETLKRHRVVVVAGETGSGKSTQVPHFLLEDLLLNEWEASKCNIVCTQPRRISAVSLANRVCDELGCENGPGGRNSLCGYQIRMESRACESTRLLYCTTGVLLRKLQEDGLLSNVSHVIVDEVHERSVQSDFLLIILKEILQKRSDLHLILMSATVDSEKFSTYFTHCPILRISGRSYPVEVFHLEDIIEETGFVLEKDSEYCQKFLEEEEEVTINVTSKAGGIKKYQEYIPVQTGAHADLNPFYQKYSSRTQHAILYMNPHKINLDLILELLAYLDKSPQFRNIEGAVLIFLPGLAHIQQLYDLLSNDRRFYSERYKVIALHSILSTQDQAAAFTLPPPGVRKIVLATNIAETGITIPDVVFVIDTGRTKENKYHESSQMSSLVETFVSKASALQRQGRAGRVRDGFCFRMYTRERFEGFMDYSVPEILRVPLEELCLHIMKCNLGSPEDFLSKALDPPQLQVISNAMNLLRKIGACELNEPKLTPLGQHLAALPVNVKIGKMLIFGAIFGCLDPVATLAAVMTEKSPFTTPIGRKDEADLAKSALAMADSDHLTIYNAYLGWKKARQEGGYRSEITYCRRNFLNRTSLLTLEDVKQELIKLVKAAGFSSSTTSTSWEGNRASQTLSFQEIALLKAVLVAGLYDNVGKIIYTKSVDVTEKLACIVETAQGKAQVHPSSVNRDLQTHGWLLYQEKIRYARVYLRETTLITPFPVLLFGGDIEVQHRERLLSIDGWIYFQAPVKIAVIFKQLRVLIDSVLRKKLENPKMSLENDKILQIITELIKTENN", "log2 ratio of iodoacetamide-alkyne labeling": "0.0649 (inactive)"}, {"target": "WDFY2 C290 (UniProt Q96P53)", "sequence (Q96P53 whole entry)": "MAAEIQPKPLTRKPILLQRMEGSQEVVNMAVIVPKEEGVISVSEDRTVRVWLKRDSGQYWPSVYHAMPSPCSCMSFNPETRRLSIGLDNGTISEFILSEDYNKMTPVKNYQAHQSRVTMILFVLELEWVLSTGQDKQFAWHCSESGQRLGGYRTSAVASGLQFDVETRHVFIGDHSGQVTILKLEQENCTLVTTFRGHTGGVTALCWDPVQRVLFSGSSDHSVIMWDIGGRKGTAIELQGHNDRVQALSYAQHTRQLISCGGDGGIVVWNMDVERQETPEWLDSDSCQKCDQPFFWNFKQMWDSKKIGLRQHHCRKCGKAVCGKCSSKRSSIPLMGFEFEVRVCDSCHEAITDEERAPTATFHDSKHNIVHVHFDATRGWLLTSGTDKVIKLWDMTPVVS", "log2 ratio of iodoacetamide-alkyne labeling": "-0.231 (inactive)"}, {"target": "PARK7 C53 (UniProt Q99497)", "sequence (Q99497 whole entry, looked up)": "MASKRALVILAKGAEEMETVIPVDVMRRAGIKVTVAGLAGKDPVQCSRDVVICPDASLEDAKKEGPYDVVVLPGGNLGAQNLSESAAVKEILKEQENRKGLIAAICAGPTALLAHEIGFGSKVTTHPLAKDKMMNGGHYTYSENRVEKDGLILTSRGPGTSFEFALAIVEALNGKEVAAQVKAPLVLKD", "log2 ratio of iodoacetamide-alkyne labeling": "-0.0888 (inactive)"}, {"target": "RNF25 C360 (UniProt Q96BH1)", "sequence (Q96BH1 whole entry)": "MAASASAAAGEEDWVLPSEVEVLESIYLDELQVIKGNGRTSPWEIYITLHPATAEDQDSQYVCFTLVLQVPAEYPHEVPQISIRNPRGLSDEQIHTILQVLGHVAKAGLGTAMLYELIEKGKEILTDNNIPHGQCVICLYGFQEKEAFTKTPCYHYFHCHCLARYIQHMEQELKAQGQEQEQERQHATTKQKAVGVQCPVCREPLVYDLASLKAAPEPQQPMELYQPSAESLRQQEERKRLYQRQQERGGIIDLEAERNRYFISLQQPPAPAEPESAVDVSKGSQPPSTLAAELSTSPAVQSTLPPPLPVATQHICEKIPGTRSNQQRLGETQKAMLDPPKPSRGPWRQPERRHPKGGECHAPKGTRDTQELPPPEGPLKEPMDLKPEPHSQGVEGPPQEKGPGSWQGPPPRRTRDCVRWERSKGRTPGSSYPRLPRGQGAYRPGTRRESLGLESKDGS", "log2 ratio of iodoacetamide-alkyne labeling": "1.07 (active)"}]}]}
